Source: PubChem BioAssay AID1159580 (chemical genetic matrix, 2015)
In all, about 5,500 compounds went through this assay and about 2,000 (36%) were called active. Another 18% or so got no clear call; they are omitted. Cut-off read from the data, not from the text of the source: active = normalized growth mostly below about 0.91 (no sharp cut-off); inconclusive = no clear call, values can overlap the other calls; inactive = mostly above about 0.92. The list shows a part of the results.

Experiment: chemical genetic growth profiling, strain panel (AID 1159580);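 note: tested at 20 µM; growth read once vehicle control cultures reached saturation at 30 °C; 1 = growth at the plate median or of vehicle wells; lower values mean less growth of the strain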
Conditions: S. cerevisiae deletion strains, growth OD
[1] = locus YHR030C, strain SLT2, stronger effect = lower value
[2] = locus YHR079C, strain IRE1, stronger effect = lower value
[3] = locus YJL095W, strain BCK1, stronger effect = lower value
[4] = locus YJR066W, strain TOR1, stronger effect = lower value
[5] = locus YLR113W, strain HOG1, stronger effect = lower value
[6] = locus YNL183C, strain NPR1, stronger effect = lower value
[7] = locus YOR231W, strain MKK1, stronger effect = lower value
[8] = locus YPL256C, strain CLN2, stronger effect = lower value

Measured: normalized growth

Cc1ccccc1/C=C/c1c[nH]c2ccccc12
inactive: locus YAR019C, strain CDC15, stronger effect = lower value 0.937 | locus YBL105C, strain PKC1, stronger effect = lower value 0.961 | locus YBR135W, strain CKS1, stronger effect = lower value 0.946 | locus YBR136W, strain MEC1, stronger effect = lower value 0.954 | locus YBR160W, strain CDC28, stronger effect = lower value 0.951 | locus YDL017W, strain CDC7, stronger effect = lower value 0.955 | locus YDL028C, strain MPS1, stronger effect = lower value 0.963 | locus YDL101C, strain DUN1, stronger effect = lower value 0.953 | locus YDL108W, strain KIN28, stronger effect = lower value 0.949 | locus YDL132W, strain cdc53, stronger effect = lower value 0.942 | locus YDL214C, strain PRR2, stronger effect = lower value 0.902 | locus YDR052C, strain DBF4, stronger effect = lower value 0.95 | locus YDR054C, strain cdc34, stronger effect = lower value 0.985 | locus YDR226W, strain ADK1, stronger effect = lower value 0.949 | locus YDR477W, strain SNF1, stronger effect = lower value 0.924 | locus YER123W, strain YCK3, stronger effect = lower value 0.855 | locus YER133W, strain GLC7, stronger effect = lower value 0.906 | locus YFL009W, strain cdc4, stronger effect = lower value 0.945 | locus YFL029C, strain CAK1, stronger effect = lower value 0.92 | locus YFR003C, strain YPI1, stronger effect = lower value 0.958 | locus YFR019W, strain FAB1, stronger effect = lower value 0.924 | locus YFR028C, strain CDC14, stronger effect = lower value 0.955 | locus YGR040W, strain KSS1, stronger effect = lower value 0.916 | locus YGR052W, strain FMP48, stronger effect = lower value 0.965 | locus YGR092W, strain DBF2, stronger effect = lower value 0.858 | [1] 0.921 | [2] 0.948 | locus YHR082C, strain KSP1, stronger effect = lower value 0.937 | locus YHR205W, strain SCH9, stronger effect = lower value 0.88 | locus YIL147C, strain SLN1, stronger effect = lower value 0.956 | [3] 0.946 | locus YJL128C, strain PBS2, stronger effect = lower value 0.906 | locus YJL157C, strain FAR1, stronger effect = lower value 0.895 | locus YJR016C, strain ILV3, stronger effect = lower value 0.952 | locus YJR066W, strain TOR1 (second series), stronger effect = lower value 0.882 | [4] 0.955 | locus YKL048C, strain ELM1, stronger effect = lower value 0.948 | locus YKL067W, strain YNK1, stronger effect = lower value 0.91 | locus YKL101W, strain HSL1, stronger effect = lower value 0.94 | locus YKL193C, strain SDS22, stronger effect = lower value 0.948 | locus YKL203C, strain TOR2, stronger effect = lower value 0.989 | locus YLR133W, strain CKI1, stronger effect = lower value 0.931 | locus YLR403W, strain SFP1, stronger effect = lower value 0.893 | locus YML070W, strain DAK1, stronger effect = lower value 0.891 | locus YMR001C, strain CDC5, stronger effect = lower value 0.937 | locus YMR205C, strain PFK2 (second series), stronger effect = lower value 0.934 | locus YMR277W, strain FCP1, stronger effect = lower value 0.959 | locus YNL006W, strain LST8, stronger effect = lower value 0.955 | locus YNL020C, strain ARK1, stronger effect = lower value 0.912 | locus YNL161W, strain CBK1, stronger effect = lower value 0.953 | [6] 0.94 | locus YNL207W, strain RIO2, stronger effect = lower value 0.948 | locus YNL222W, strain SSU72, stronger effect = lower value 0.946 | locus YNL307C, strain MCK1 (second series), stronger effect = lower value 0.941 | locus YOL078W, strain AVO1, stronger effect = lower value 0.946 | locus YOL136C, strain PFK27, stronger effect = lower value 0.887 | locus YOR061W, strain CKA2, stronger effect = lower value 0.895 | locus YOR119C, strain RIO1, stronger effect = lower value 0.943 | [7] 0.923 | locus YOR329C, strain SCD5, stronger effect = lower value 0.961 | locus YPL031C, strain PHO85, stronger effect = lower value 0.914 | locus YPL153C, strain RAD53, stronger effect = lower value 0.931 | locus YPL204W, strain HRR25, stronger effect = lower value 0.941 | locus YPL209C, strain IPL1, stronger effect = lower value 0.95 | [8] 0.91 | locus YPR025C, strain CCL1, stronger effect = lower value 0.955 | locus YPR106W, strain ISR1, stronger effect = lower value 0.964 | locus YPR111W, strain DBF20, stronger effect = lower value 0.952 | strain NNK1, stronger effect = lower value 0.961 | strain TSCII, stronger effect = lower value 0.947
active: [5] 0.784

Cc1c[nH]c2ccccc12
inactive: [1] 0.992 | [2] 0.979 | [3] 0.999 | [4] 0.94 | [5] 0.945 | [6] 0.927 | [7] 1 | [8] 1.02

Cc1ccccc1/C=C/C1=NCCN1
inactive: locus YAL013W, strain DEP1, stronger effect = lower value 0.997 | locus YAL040C, strain CLN3, stronger effect = lower value 1.09 | locus YCL061C, strain MRC1 (second series), stronger effect = lower value 1.01 | locus YDR150W, strain NUM1, stronger effect = lower value 1.02 | locus YDR363W, strain ESC2, stronger effect = lower value 0.999 | locus YER002W, strain NOP16, stronger effect = lower value 1.01 | locus YGR078C, strain PAC10, stronger effect = lower value 0.982 | locus YJR075W, strain HOC1, stronger effect = lower value 0.997 | locus YMR263W, strain SAP30, stronger effect = lower value 0.995 | locus YMR307W, strain GAS1, stronger effect = lower value 0.978 | locus YNL175C, strain NOP13, stronger effect = lower value 1 | locus YNL197C, strain WHI3, stronger effect = lower value 0.993 | locus YNL224C, strain SQS1, stronger effect = lower value 0.991 | locus YOR083W, strain WHI5 (second series), stronger effect = lower value 0.991
